According to the supplement of paper PMC11732987, “Enantioselective OTUD7B fragment discovery through chemoproteomics screening and high-throughput optimisation” (Communications Chemistry, 2025):

Tests used:
Assay in all cases: log2 ratio of Biotin-Ahx-Ub-VS probe labelling (fragment/DMSO); higher = less target engagement (more negative = stronger competition), active = hit call of the paper (q ≤ 0.05, log2 ratio ≤ -1)
Conditions in all cases: compound concentration: 200 uM; treatment time: 3 h
USP34 = USP34 (UniProt Q70CQ2)
Sequence of USP34 (Q70CQ2 whole entry, the tested form may be a part): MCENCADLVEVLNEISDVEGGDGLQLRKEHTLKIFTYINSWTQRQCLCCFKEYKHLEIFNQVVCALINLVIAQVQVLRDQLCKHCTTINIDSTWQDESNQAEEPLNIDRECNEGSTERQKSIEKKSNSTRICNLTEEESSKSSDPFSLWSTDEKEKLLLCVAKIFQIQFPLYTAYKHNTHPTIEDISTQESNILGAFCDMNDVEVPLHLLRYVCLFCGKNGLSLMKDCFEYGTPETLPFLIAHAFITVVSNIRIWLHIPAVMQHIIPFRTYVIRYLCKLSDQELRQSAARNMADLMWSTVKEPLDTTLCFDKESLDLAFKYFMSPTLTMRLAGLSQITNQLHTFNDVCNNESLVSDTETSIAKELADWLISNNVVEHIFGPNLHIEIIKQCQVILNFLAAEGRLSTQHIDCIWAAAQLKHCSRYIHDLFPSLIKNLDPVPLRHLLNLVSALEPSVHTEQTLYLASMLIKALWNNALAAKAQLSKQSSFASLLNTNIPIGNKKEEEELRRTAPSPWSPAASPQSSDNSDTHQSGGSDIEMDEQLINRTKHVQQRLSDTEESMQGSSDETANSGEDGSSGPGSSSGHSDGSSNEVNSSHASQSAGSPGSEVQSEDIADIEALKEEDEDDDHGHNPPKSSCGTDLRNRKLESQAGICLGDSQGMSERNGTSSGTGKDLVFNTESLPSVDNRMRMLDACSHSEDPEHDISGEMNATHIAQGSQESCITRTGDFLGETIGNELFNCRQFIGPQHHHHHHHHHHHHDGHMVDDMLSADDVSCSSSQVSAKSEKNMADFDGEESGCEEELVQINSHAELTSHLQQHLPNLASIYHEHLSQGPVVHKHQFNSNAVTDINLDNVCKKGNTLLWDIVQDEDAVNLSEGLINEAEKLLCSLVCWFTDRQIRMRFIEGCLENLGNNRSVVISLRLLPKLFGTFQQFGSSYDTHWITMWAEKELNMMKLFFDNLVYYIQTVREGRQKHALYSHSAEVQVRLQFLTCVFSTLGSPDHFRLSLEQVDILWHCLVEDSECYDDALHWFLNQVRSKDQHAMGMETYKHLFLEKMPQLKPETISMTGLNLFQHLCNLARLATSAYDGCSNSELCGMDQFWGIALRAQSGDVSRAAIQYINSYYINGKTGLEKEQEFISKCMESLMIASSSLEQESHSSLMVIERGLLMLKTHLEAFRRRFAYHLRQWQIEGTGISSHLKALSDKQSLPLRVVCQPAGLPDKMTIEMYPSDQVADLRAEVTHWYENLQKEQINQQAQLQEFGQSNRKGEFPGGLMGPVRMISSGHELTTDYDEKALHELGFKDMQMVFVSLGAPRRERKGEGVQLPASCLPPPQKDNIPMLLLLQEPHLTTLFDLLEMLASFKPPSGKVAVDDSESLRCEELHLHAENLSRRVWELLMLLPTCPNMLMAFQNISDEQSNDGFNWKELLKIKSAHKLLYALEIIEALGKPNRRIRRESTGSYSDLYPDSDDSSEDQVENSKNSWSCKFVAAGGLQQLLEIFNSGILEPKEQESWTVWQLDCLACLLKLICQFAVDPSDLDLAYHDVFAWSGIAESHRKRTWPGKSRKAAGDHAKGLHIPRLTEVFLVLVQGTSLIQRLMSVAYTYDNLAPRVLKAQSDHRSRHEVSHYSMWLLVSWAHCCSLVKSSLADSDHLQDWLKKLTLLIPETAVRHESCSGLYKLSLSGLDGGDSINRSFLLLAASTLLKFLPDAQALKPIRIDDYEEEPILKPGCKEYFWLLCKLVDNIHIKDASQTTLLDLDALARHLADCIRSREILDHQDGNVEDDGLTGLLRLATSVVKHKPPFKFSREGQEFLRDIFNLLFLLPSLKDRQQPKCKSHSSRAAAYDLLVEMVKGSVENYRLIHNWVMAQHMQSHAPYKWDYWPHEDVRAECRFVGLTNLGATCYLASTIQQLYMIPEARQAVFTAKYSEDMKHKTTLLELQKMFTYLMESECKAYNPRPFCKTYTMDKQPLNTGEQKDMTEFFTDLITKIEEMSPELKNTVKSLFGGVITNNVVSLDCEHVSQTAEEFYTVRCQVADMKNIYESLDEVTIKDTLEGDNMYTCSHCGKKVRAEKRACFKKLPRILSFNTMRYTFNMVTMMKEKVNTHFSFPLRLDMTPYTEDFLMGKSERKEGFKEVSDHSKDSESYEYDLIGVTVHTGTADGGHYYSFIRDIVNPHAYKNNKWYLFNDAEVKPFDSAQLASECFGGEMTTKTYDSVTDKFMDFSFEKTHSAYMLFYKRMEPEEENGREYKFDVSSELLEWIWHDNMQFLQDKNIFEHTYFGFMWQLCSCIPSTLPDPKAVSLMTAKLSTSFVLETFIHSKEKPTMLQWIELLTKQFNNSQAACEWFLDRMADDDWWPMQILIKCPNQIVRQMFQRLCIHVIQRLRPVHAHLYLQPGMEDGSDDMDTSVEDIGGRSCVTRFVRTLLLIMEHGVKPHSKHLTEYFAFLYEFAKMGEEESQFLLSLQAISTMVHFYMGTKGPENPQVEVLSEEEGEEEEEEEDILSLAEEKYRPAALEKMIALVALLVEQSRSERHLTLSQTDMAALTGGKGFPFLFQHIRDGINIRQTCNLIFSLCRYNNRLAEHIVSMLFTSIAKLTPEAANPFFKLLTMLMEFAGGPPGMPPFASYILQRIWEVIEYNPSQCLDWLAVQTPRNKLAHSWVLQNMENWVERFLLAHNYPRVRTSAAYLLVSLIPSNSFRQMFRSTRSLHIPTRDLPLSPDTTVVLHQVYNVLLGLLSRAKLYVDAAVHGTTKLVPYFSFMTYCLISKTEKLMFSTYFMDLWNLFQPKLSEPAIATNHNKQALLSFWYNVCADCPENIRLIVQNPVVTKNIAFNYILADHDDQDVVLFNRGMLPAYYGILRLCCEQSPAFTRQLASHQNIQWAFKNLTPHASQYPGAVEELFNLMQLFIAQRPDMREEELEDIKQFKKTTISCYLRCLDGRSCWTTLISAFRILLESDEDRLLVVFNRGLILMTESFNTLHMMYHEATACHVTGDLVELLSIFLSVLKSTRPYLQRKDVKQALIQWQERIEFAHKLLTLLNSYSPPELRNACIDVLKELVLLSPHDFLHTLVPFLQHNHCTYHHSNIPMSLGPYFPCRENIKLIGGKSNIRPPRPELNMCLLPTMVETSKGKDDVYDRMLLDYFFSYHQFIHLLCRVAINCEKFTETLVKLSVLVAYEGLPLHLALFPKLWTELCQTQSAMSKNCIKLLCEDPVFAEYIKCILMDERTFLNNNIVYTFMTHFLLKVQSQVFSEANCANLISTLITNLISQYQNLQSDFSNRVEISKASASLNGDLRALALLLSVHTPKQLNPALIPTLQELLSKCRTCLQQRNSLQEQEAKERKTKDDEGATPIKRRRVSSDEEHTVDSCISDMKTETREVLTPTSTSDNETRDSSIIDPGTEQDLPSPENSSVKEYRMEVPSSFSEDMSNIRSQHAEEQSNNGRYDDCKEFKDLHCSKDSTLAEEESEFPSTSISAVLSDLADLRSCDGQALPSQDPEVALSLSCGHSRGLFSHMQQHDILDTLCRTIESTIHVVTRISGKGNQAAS
Outline: (§1)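 HEK293T lysate, 495 µg per sample in Tris/CHAPS/IGEPAL buffer with protease inhibitors, was treated in triplicate with fragment at 200 µM or vehicle for 3 h and then with Biotin-Ahx-Ub-VS at 0.5 µM final for 1 h. Labelled DUBs were NeutrAvidin-enriched, digested with LysC and trypsin, and run by diaPASEF LC-MS/MS. Spectronaut label-free quantities were global-median-normalised, and values are average log2 fragment/vehicle ratios by unpaired t-test on proteins with ≥2 unique peptides.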

USP36 = target: T1, USP36 (UniProt Q9P275)
T1 sequence (whole entry): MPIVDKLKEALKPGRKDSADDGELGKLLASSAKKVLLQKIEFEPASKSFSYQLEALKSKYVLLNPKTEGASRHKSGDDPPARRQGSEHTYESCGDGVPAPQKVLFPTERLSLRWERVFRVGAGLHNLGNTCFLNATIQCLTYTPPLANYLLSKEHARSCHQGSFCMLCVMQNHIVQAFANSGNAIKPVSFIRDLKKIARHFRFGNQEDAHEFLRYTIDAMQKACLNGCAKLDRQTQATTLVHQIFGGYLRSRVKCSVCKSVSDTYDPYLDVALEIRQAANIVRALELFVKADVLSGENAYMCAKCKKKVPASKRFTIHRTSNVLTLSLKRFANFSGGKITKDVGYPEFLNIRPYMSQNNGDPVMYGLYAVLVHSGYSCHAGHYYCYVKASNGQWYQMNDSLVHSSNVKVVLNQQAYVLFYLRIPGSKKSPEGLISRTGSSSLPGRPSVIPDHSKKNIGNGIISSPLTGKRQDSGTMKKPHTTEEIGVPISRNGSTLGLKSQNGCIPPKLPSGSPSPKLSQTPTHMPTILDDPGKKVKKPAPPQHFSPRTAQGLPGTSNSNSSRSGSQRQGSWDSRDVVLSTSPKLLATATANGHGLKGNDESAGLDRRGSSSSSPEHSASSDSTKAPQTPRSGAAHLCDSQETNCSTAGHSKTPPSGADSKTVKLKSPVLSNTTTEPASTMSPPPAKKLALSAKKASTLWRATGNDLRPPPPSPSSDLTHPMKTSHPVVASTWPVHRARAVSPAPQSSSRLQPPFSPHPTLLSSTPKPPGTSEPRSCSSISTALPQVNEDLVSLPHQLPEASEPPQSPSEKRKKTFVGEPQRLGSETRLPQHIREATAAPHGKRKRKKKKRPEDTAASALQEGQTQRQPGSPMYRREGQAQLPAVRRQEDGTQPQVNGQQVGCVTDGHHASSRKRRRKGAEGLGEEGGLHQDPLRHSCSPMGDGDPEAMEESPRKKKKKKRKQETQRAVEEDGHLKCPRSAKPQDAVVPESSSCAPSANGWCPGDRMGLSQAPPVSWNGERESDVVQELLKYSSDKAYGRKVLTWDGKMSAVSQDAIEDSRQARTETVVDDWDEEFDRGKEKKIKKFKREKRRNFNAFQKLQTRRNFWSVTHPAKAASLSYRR
Outline: as §1

USP38 = target: T2, USP38 (UniProt Q8NB14)
T2 sequence (whole entry): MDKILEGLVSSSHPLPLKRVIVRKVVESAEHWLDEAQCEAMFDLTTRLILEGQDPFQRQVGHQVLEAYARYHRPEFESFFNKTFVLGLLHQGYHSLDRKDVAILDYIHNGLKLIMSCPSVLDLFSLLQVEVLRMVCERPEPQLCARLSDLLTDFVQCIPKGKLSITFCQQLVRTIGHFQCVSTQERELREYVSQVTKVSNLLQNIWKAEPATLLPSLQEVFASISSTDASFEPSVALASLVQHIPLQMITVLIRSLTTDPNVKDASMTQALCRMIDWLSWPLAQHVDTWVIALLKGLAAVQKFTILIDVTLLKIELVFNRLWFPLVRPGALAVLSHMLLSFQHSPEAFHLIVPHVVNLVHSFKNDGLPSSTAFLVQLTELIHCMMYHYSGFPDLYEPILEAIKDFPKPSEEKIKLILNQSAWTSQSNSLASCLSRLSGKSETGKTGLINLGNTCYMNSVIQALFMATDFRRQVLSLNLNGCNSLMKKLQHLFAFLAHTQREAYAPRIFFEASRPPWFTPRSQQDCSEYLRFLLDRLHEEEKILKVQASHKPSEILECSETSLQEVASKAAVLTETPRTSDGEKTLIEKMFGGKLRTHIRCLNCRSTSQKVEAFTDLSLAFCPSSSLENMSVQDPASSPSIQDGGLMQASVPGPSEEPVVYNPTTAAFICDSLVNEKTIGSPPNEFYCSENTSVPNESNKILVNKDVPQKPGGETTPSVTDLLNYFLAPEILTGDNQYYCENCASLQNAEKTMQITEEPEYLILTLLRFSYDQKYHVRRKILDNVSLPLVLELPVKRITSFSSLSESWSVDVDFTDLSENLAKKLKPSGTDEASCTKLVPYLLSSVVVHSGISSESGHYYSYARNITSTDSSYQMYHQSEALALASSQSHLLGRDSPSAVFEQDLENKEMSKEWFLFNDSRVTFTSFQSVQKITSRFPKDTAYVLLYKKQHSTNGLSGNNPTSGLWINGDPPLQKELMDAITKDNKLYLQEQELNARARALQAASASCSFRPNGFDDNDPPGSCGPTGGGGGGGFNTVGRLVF
Outline: as §1

USP39 = target: T3, USP39 (UniProt Q53GS9)
T3 sequence (whole entry): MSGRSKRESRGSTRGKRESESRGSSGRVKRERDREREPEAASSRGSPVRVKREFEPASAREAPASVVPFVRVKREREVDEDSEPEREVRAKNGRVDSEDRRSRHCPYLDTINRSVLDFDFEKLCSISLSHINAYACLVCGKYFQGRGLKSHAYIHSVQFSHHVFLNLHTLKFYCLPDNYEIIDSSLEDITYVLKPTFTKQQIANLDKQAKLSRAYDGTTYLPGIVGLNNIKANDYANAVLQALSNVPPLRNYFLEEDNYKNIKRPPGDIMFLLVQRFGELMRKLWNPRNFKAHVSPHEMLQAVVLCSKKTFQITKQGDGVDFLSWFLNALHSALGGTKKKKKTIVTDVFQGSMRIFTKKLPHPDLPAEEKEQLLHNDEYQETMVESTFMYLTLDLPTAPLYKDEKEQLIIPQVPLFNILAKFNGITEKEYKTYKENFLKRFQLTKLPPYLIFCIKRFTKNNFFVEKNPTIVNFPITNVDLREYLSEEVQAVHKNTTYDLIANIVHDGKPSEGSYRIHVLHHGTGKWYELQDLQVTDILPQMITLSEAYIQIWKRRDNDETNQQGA
Outline: as §1

USP4 = target: T4, USP4 (UniProt Q13107)
T4 sequence (whole entry): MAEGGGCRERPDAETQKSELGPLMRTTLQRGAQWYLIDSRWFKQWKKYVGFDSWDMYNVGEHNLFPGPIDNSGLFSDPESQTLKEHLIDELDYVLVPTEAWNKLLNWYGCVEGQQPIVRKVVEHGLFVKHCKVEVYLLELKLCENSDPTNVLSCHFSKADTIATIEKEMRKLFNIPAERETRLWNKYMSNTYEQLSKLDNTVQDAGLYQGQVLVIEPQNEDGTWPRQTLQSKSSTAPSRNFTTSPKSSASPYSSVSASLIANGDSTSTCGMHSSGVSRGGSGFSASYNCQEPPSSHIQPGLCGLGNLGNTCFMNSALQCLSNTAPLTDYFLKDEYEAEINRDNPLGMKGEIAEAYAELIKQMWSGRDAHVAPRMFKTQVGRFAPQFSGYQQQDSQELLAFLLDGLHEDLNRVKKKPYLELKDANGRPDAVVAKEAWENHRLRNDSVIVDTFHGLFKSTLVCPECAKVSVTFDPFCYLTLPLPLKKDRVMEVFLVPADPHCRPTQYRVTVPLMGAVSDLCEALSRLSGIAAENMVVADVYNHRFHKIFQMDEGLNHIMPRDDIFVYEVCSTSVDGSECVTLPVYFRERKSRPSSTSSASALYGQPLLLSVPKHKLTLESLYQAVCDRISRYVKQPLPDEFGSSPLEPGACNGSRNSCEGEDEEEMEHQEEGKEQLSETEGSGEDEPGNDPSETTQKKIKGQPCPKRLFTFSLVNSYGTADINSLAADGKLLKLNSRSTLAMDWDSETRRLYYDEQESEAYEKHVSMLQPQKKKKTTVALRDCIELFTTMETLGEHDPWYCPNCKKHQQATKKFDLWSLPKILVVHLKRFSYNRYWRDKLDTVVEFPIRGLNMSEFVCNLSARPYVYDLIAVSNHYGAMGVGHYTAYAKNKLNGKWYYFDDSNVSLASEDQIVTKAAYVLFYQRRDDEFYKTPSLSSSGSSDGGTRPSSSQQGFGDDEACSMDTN
Outline: as §1

Measured: log2 ratio of Biotin-Ahx-Ub-VS probe labelling

O=C(CCl)N[C@H]1CC[C@@H](CO)CC1
inactive: USP34 -0.402 | USP36 -0.283 | USP38 -0.651 | USP39 -0.098 | USP4 -0.775
